± gives the standard deviation of the averaged measurements.
Tests used:
Experiment in all cases: relative enzymatic activity vs untreated control (fraction); higher = less inhibition
Settings in all cases: 100 µM; incubation time: 2 h at 37 C
[1] = system: DNA gyrase
Protocol: (§1)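 In vitro enzymatic inhibition assays (ProFoldin kits) for 12 purified essential E. coli enzymes or complexes, each treated with 218 active antibacterial compounds at 100 µM for 2 h at 37°C. Read-outs were fluorescence or absorbance (phosphate detection, dye binding), converted to activity via standard curves and expressed relative to untreated DMSO controls.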

[2] = biological target: DNA helicase (UniProt P0ACB1)
Chain of DNA helicase (P0ACB1 whole entry): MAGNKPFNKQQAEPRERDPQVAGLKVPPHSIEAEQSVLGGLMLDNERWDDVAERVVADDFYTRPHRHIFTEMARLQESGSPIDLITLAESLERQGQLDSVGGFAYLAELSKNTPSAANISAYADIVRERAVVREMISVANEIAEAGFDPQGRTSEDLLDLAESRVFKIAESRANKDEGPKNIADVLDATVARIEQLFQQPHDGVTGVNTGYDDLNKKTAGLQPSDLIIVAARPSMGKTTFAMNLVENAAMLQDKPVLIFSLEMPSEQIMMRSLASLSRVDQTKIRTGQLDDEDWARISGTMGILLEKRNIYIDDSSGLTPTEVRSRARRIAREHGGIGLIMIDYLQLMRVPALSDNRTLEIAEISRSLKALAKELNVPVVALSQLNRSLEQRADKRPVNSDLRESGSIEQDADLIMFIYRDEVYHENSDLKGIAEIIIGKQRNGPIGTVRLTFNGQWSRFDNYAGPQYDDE
Protocol: as §1

[3] = biological target: DNA ligase (UniProt B1XA82)
Chain of DNA ligase (B1XA82 whole entry): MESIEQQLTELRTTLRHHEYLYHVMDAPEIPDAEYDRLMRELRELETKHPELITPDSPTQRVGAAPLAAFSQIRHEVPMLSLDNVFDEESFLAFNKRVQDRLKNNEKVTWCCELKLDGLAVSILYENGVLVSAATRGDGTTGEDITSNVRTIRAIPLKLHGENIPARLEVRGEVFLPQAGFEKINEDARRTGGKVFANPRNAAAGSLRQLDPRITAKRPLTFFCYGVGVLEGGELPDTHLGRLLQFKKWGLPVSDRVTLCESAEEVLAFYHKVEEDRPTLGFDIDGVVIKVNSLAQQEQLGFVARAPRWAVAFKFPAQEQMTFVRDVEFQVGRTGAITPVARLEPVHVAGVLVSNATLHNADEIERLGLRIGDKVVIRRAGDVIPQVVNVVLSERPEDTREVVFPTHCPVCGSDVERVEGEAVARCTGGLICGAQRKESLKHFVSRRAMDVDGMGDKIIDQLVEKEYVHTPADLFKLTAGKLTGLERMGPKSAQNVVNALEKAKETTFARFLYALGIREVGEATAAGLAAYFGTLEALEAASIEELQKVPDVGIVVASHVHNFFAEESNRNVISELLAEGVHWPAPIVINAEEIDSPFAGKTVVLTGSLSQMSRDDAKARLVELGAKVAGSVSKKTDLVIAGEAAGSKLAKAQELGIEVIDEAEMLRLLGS
Protocol: as §1

[4] = biological target: DNA polymerase (UniProt P10443)
Chain of DNA polymerase (P10443 whole entry): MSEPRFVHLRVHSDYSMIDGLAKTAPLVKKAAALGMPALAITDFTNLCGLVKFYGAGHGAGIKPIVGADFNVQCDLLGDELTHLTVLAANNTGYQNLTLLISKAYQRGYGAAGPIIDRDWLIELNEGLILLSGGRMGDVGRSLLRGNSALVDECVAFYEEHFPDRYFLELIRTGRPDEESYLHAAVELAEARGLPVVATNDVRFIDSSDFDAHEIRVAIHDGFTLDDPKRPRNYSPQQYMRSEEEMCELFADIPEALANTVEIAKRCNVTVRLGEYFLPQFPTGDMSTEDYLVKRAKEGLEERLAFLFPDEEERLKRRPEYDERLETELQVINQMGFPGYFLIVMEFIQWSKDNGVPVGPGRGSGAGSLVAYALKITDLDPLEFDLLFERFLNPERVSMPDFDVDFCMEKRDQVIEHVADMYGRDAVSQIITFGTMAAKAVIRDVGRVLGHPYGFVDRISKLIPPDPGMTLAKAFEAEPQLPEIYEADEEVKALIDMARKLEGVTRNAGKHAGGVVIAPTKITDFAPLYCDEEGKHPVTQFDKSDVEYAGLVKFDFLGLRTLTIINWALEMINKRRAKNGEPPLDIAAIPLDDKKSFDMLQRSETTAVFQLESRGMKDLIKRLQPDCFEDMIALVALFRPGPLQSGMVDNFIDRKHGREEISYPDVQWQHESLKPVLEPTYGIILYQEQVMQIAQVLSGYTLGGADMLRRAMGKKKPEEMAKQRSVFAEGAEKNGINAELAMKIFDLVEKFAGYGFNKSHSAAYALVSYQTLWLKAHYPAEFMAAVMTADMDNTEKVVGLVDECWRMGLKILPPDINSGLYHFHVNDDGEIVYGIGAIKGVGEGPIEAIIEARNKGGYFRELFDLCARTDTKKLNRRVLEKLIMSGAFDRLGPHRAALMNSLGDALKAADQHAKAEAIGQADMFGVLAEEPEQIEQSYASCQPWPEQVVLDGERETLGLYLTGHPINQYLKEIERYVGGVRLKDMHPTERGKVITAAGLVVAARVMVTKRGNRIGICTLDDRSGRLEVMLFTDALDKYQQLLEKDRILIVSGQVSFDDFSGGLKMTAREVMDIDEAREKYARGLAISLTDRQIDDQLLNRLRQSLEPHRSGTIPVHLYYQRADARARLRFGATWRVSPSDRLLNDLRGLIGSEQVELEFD
Protocol: as §1

[5] = biological target: DNA primase (UniProt P0ABS7)
Chain of DNA primase (P0ABS7 whole entry): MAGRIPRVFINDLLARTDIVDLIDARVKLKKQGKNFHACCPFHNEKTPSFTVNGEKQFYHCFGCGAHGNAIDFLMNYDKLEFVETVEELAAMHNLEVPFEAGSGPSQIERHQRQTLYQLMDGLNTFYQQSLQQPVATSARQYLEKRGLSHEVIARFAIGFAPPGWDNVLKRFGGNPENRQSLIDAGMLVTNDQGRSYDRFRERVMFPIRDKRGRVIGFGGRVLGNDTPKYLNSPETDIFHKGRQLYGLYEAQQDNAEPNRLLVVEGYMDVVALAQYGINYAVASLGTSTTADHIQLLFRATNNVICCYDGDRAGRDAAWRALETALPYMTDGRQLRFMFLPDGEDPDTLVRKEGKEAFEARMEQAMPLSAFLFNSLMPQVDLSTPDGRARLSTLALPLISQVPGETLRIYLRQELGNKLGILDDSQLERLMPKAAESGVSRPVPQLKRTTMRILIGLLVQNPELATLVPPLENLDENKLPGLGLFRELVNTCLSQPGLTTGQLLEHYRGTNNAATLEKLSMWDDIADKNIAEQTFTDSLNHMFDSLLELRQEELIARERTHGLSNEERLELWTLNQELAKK
Protocol: as §1

[6] = biological target: GlmU (UniProt A7ZTU1)
Chain of GlmU (A7ZTU1 whole entry, looked up): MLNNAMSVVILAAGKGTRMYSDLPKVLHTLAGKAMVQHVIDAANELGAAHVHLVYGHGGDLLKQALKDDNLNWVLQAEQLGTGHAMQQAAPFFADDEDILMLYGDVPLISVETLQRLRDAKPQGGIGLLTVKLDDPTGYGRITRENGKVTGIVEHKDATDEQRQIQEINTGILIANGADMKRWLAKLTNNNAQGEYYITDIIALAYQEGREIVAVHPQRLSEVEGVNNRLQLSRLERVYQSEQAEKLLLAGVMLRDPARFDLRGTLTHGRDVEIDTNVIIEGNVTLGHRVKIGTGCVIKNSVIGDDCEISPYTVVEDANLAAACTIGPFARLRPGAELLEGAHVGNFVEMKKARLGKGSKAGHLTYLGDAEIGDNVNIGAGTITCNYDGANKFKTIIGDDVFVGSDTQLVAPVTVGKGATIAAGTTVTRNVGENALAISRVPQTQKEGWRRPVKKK
Protocol: as §1

[7] = biological target: Guanlyate kinase (UniProt Q0TBG1)
Chain of Guanlyate kinase (Q0TBG1 whole entry): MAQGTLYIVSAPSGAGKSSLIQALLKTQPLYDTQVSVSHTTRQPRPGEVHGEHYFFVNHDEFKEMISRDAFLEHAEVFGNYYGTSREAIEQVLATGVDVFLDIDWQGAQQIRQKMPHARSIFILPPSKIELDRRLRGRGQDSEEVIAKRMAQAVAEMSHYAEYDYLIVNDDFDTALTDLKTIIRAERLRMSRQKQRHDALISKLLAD
Protocol: as §1

[8] = biological target: MurA (UniProt Q3YX52)
Chain of MurA (Q3YX52 whole entry): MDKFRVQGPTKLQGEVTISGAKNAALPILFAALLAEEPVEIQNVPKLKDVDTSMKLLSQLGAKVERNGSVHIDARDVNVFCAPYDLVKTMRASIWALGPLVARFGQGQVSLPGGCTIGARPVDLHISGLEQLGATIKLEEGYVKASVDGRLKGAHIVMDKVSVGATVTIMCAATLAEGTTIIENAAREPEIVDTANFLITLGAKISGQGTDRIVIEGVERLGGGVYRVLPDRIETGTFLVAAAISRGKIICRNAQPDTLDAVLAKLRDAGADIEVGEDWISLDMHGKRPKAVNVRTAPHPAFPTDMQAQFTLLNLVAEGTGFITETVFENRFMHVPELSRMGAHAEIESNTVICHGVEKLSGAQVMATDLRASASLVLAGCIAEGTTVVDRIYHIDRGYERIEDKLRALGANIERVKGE
Protocol: as §1

[9] = biological target: T1, MurD (UniProt P14900)
T1 sequence (whole entry): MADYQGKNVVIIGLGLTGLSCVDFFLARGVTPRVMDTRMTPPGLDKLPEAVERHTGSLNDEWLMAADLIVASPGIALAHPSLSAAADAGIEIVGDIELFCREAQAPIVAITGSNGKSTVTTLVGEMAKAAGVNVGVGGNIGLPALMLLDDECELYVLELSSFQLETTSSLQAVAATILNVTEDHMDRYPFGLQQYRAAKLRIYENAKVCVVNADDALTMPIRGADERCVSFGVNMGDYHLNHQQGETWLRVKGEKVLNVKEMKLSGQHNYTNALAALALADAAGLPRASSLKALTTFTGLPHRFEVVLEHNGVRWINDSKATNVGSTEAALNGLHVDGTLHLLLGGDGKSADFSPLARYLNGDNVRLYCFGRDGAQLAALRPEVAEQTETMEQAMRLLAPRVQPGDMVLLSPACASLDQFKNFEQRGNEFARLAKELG
Protocol: as §1

[10] = biological target: T2, MurF (UniProt P11880)
T2 sequence (whole entry): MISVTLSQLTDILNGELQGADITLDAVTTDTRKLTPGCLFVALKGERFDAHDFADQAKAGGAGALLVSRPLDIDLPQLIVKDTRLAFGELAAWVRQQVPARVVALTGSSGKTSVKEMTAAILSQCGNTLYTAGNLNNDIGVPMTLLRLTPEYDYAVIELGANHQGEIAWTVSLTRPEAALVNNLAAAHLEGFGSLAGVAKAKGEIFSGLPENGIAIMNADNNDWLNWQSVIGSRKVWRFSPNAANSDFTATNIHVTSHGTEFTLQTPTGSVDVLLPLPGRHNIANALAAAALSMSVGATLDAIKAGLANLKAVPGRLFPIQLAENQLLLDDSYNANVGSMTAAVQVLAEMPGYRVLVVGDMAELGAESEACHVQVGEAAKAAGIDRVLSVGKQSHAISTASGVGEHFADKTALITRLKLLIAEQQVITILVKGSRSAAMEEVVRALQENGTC
Protocol: as §1

[11] = system: RNA polymerase
Protocol: as §1

| SMILES | relative enzymatic activity [1] | relative enzymatic activity [2] | relative enzymatic activity [3] | relative enzymatic activity [4] | relative enzymatic activity [5] | relative enzymatic activity [6] | relative enzymatic activity [7] | relative enzymatic activity [8] | relative enzymatic activity [9] | relative enzymatic activity [10] | relative enzymatic activity [11] |
| --- | --- | --- | --- | --- | --- | --- | --- | --- | --- | --- | --- |
| Cc1scc2c1N(C(=O)CN1CCN(C)CC1)c1ccccc1NC2=O.Cl | 0.878 ± 0.31 | 0.526 ± 0.058 | 1.12 ± 0.35 | 1.17 ± 0.21 | 0.65 ± 0.14 | 1.1 ± 0.12 | 0.9435 ± 0.0079 | 0.703 ± 0.12 | 0.608 ± 0.41 | 0.931 ± 0.16 | 0.841 ± 0.091 |
| CON=C(C(=O)NC1C(=O)N2C(C(=O)O)=C(CSC(=O)c3ccco3)CSC12)c1csc(N)n1.Cl (centres undefined) | 0.933 ± 0.033 | 0.388 ± 0.053 | 1.07 ± 0.033 | 0.476 ± 0.67 | 0.657 ± 0.15 | 0.844 ± 0.063 | 0.949 ± 0.12 | 0.0647 ± 0.013 | 0.551 ± 0.37 | 0.95 ± 0.2 | 0.832 ± 0.051 |
| CON=C1CN(c2nc3c(cc2F)c(=O)c(C(=O)O)cn3C2CC2)CC1CN.CS(=O)(=O)O (centres undefined) | 0.058 ± 0.082 | 0.479 ± 0.14 | 1.09 ± 0.24 | 1.26 ± 0.31 | 0.805 ± 0.059 | 0.919 ± 0.027 | 0.856 ± 0.23 | 0.4853 ± 0.00068 | 0.503 ± 0.35 | 0.919 ± 0.19 | 0.88 ± 0.012 |
| Oc1ccc(Cl)c2cccnc12 | 0.354 ± 0.41 | 0.534 ± 0.19 | 1.03 ± 0.24 | 1.12 ± 0.21 | 0.7986 ± 0.0017 | 0.9167 ± 0.0045 | 0.821 ± 0.036 | 0.442 ± 0.04 | 0.656 ± 0.46 | 1.02 ± 0.23 | 0.854 ± 0.1 |
| CNC1C(O)C(NC)C2OC3(O)C(=O)CC(C)OC3OC2C1O.Cl.Cl (centres undefined) | 0.963 ± 0.22 | 0.484 ± 0.0079 | 1.07 ± 0.22 | 1.35 ± 0.45 | 0.693 ± 0.19 | 1.02 ± 0.015 | 0.421 ± 0.021 | 0.4888 ± 0.0032 | 0.533 ± 0.35 | 0.898 ± 0.16 | 0.871 ± 0.064 |
| CC1CN(c2c(F)c(N)c3c(=O)c(C(=O)O)cn(C4CC4)c3c2F)CC(C)N1 (centres undefined) | 0.00841 ± 0.012 | 0.442 ± 0.043 | 1.49 ± 0.054 | 1.23 ± 0.24 | 0.715 ± 0.21 | 0.913 ± 0.04 | 0.883 ± 0.029 | 0.603 ± 0.083 | 0.597 ± 0.4 | 0.543 ± 0.76 | 0.92 ± 0.0099 |
| NC[C@H]1O[C@H](O[C@H]2[C@H](O)[C@@H](O[C@H]3O[C@H](CO)[C@@H](O)[C@H](N)[C@H]3O)[C@H](N)C[C@@H]2N)[C@H](N)C[C@@H]1O | 0.902 ± 0.18 | 0.378 ± 0.22 | 0.91 ± 0.034 | 1.19 ± 0.21 | 0.572 ± 0.14 | 1.02 ± 0.033 | 0.443 ± 0.1 | 0.747 ± 0.093 | 0.609 ± 0.42 | 0.956 ± 0.23 | 0.906 ± 0.048 |
| C=CC1=C(C(=O)O)N2C(=O)[C@@H](NC(=O)/C(=N/O)c3csc(N)n3)[C@H]2SC1 | 0.0537 ± 0.076 | 0.371 ± 0.1 | 0.963 ± 0.1 | 1.16 ± 0.24 | 0.769 ± 0.027 | 1.004 ± 0.0086 | 0.947 ± 0.08 | 0.119 ± 0.015 | 0.599 ± 0.41 | 0.943 ± 0.22 | 0.785 ± 0.086 |
| Cl.N=C(N)n1cccn1 | 0.0897 ± 0.13 | 0.649 ± 0.3 | 1.13 ± 0.067 | 1.15 ± 0.22 | 0.868 ± 0.027 | 1.014 ± 0.0039 | 0.902 ± 0.2 | 0.813 ± 0.052 | 0.613 ± 0.43 | 0.939 ± 0.23 | 0.787 ± 0.012 |
| N[C@@H]1[C@H]2CN(c3nc4c(cc3F)c(=O)c(C(=O)O)cn4-c3ccc(F)cc3F)C[C@@H]12 | 0.0708 ± 0.1 | 0.354 ± 0.0078 | 1.04 ± 0.084 | 1.14 ± 0.23 | 0.689 ± 0.063 | 0.912 ± 0.029 | 0.937 ± 0.033 | 0.596 ± 0.17 | 0.555 ± 0.39 | 0.928 ± 0.22 | 0.783 ± 0.071 |
| Cc1oc(=O)oc1CN1CCN(c2cc3c(cc2F)c(=O)c(C(=O)O)c2n3C(C)S2)CC1 (centres undefined) | 0.0525 ± 0.074 | 0.431 ± 0.01 | 1.19 ± 0.31 | 1.23 ± 0.25 | 0.852 ± 0.0094 | 0.942 ± 0.024 | 1.12 ± 0.12 | 0.452 ± 0.31 | 0.586 ± 0.4 | 0.963 ± 0.18 | 0.842 ± 0.022 |
| Cc1ccc(S(=O)(=O)O)cc1.NC1CCN(c2nc3c(cc2F)c(=O)c(C(=O)O)cn3-c2ccc(F)cc2F)C1.O (centres undefined) | 1.41 ± 0.49 | 0.509 ± 0.054 | 1.02 ± 0.043 | 1.15 ± 0.22 | 0.892 ± 0.035 | 0.991 ± 0.05 | 0.699 ± 0.11 | 0.644 ± 0.029 | 0.935 ± 0.86 | 1.01 ± 0.21 | 0.771 ± 0.031 |
| CCN1CCN(c2cc3c(cc2F)c(=O)c(C(=O)O)cn3C2CC2)CC1 | 0.0177 ± 0.025 | 0.462 ± 0.018 | 1.05 ± 0.34 | 1.15 ± 0.22 | 0.617 ± 0.12 | 1 ± 0.11 | 0.894 ± 0.05 | 0.659 ± 0.029 | 0.59 ± 0.4 | 0.88 ± 0.13 | 0.808 ± 0.02 |
| Nc1ncn(C2OC(CO)C(O)C2O)c(=O)n1 (centres undefined) | 0.722 ± 0.32 | 0.653 ± 0.16 | 1.318 ± 0.003 | 1.27 ± 0.31 | 0.709 ± 0.21 | 1.14 ± 0.13 | 0.934 ± 0.14 | 0.786 ± 0.13 | 0.61 ± 0.4 | 0.987 ± 0.21 | 1.01 ± 0.18 |
